Compound activity from PubChem BioAssay.
HepG2 tox – counter-screen for TGF-b inhibitors: cytotoxicity in HepG2 cells; HepG2 CAGA-GFP viability, ATP luminescence, 18 h; Potency, µM (titrated, usually from 46.1 µM), usual class: cytotoxic; 410,000 tested, 0.76% active
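HepG2 CAGA-GFP cells (1000/well, DMEM with 1% FBS) received compound, then TGF-beta at 500 pg/mL final, and were incubated 18 hours at 37 degrees C. Viability was read by CellTiter-Glo luminescence. Media-only wells were set as complete cell-killing and DMSO as no toxicity.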
TGFb SMAD3 inh – TGF-b pathway inhibition; HepG2 CAGA-GFP TGF-b/SMAD3 reporter, GFP fluorescence, 18 h; TGF-beta stimulated, 500 pg/mL final; Potency, µM (top dose mostly 46.1 µM), most hits filed as inhibitors; 410,000 tested, 1.2% active; AID 588855; note: nearly all actives have a fitted effect of over 65% in size
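Smad-responsive CAGA-GFP expression was quantified in HEPG2 cells exposed to compounds and 500 pg/mL final TGF-beta for 18 h at 37 degrees C; unstimulated wells defined full inhibition.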
A549 viability – A549 cytotoxicity, counter-screen for Nrf2 inhibitors | A549 ARE-Fluc cells, CellTiter-Fluor viability, 18-24 h | Potency, µM (highest dose often 46 µM), actives largely listed as inhibitors | 390,000 tested, 0.16% active
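Cytotoxicity counterscreen: CellTiter-Fluor fluorescence was measured in A549 ARE_Fluc cells after 18-24 h of compound exposure in a concentration series. The subsequent BugLite luminescent read reports ARE-luciferase activity.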
Nrf2 activator – activators of Nrf2 (ARE) signaling; AREc32 ARE-luciferase reporter (MCF7-derived line), luminescence, 24 h; Potency, µM (doses to about 46.1 µM), most hits filed as activators; 410,000 tested, 0.31% active; note: nearly all actives have a fitted effect of over 65% in size
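Quantitative high-throughput format: AREc32 reporter cells, 1000 per well, received compound by pin transfer and were incubated 24 hr at 37 deg C, 5% CO2, before Steady-Glo luminescence detection.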
Nrf2 inh – inhibitors of Nrf2 signaling; A549 ARE-Fluc reporter, luciferase luminescence, 18-24 h; Potency, µM (doses to about 46 µM), hits mostly inhibitors; 360,000 tested, 2.1% active; note: nearly all actives have a fitted effect of over 60% in size
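Concentration-response testing used A549 ARE_Fluc cells at 5000 cells/well. Following an 18-24 h compound incubation, viability was read by fluorescence (Ex 405/Em 525) and luciferase output by luminescence.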
A number is an active result; ! = not active in a repeat. Shown are actives, neighbours in structure and some others; about 3.6% of the full set was active somewhere. Calls come from the whole dose curve; as a rule, active = well fitted curve in the direction sought with a large enough effect; inconclusive = small, poorly fitted or top-dose-only effect, or another doubt; inactive = no such curve, though single readings can be large; an effect the other way counts as inactive or inconclusive.

What do the screens show for `COc1cccc(S(=O)(=O)Nc2cccc(C(=O)N3CCOCC3)c2)c1`?
HepG2 tox: inactive; TGFb SMAD3 inh: inactive; A549 viability: inactive; Nrf2 activator: inactive; Nrf2 inh: inconclusive

How did CCOC(=O)c1c(C)oc2c1c(/C=N/c1ccccn1)c(O)c1ccccc12 do in these assays?
HepG2 tox: inactive; TGFb SMAD3 inh: inactive; A549 viability: inactive; Nrf2 inh: inactive

How did COc1ccccc1N(/N=C1\Sc2ccccc2C1=O)C(C)=O do in these assays?
HepG2 tox: inactive; TGFb SMAD3 inh: inconclusive; A549 viability: inactive; Nrf2 activator: 14µM; Nrf2 inh: inactive

How did O=[N+]([O-])c1cc(C(F)(F)F)cc([N+](=O)[O-])c1NCCNC(=S)Nc1ccc(Cl)c(Cl)c1 do in these assays?
HepG2 tox: 11µM; TGFb SMAD3 inh: 11µM; A549 viability: inconclusive; Nrf2 activator: inactive; Nrf2 inh: inconclusive

What do the screens show for `COc1ccc(CNS(=O)(=O)CCNCc2ccccc2OC)cc1`?
HepG2 tox: inactive; TGFb SMAD3 inh: inactive; A549 viability: inactive; Nrf2 activator: inactive; Nrf2 inh: inactive

What do the screens show for `CCc1cc(-c2[nH]ncc2-c2ccc([N+](=O)[O-])cc2)c(O)cc1OC`?
HepG2 tox: inactive; TGFb SMAD3 inh: 12.6µM; A549 viability: inactive; Nrf2 activator: inactive; Nrf2 inh: inconclusive

Results for O=C(Nc1ccccc1)c1ccc(Br)c(S(=O)(=O)N2CCCCC2)c1 ?
HepG2 tox: inactive; TGFb SMAD3 inh: 6.31µM; A549 viability: inactive; Nrf2 activator: inactive

How did CCOc1cc(/C=C/c2ccc3cccc([N+](=O)[O-])c3n2)ccc1O do in these assays?
HepG2 tox: inactive; TGFb SMAD3 inh: 13µM; A549 viability: inconclusive; Nrf2 activator: inconclusive; Nrf2 inh: 23µM

What do the screens show for `Cc1ccc(-n2c(Cl)c(Cl)nc(Cl)c2=O)cc1`?
HepG2 tox: 7.1µM; TGFb SMAD3 inh: 5µM; A549 viability: inconclusive; Nrf2 activator: inactive; Nrf2 inh: inconclusive

How did COc1ccccc1C(=O)NCCc1csc(-c2ccc(C(F)(F)F)cc2)n1 do in these assays?
HepG2 tox: inactive; TGFb SMAD3 inh: 8.9µM; A549 viability: inactive; Nrf2 activator: inactive

How did N#Cc1c(NC(=O)CSC2=NCCS2)sc2c1CCCC2 do in these assays?
HepG2 tox: inactive; TGFb SMAD3 inh: inactive; Nrf2 activator: inactive; Nrf2 inh: inconclusive

How did Cn1nnnc1SCCCNCc1cccc(OCc2ccccc2F)c1 do in these assays?
HepG2 tox: inactive; TGFb SMAD3 inh: inactive; A549 viability: inactive; Nrf2 activator: inactive; Nrf2 inh: inconclusive

How did COc1ccccc1-c1ccc2c(c1)C(C)(Cc1ccc(Cl)c(Cl)c1)C(=O)N2 (centres undefined) do in these assays?
HepG2 tox: inactive; TGFb SMAD3 inh: 14.1µM; Nrf2 activator: inactive

How did O=C1N[C@@H](Cc2ccccc2)COC(=O)[C@H](Cc2ccc(F)cc2)CC/C=C/C[C@@H]1CC(=O)N(CCO)Cc1ccccc1 do in these assays?
HepG2 tox: inactive; TGFb SMAD3 inh: inconclusive; A549 viability: inactive; Nrf2 activator: inactive; Nrf2 inh: inactive

How did O=C(CCN1C(=O)COc2ccccc21)NCCC1=CCCCC1 do in these assays?
HepG2 tox: inactive; TGFb SMAD3 inh: inactive; A549 viability: inactive; Nrf2 activator: inactive; Nrf2 inh: inactive

How did CCc1ccc([C@@H]2CC=C(C(=O)O)[C@H](c3ccccc3)N2S(=O)(=O)c2ccc(C)cc2)cc1 do in these assays?
HepG2 tox: inactive; TGFb SMAD3 inh: inactive; A549 viability: inactive; Nrf2 activator: inactive; Nrf2 inh: inactive

Results for CCOC(=O)C1=C(C)N(C)C(=O)NC1c1cc2c(cc1Br)OCO2 (centres undefined) ?
HepG2 tox: inactive; TGFb SMAD3 inh: inconclusive; A549 viability: inactive; Nrf2 activator: inactive

Results for NC(=O)C1(N2CCCCC2)CCN(Cc2nc(-c3cccs3)no2)CC1 ?
HepG2 tox: inactive; TGFb SMAD3 inh: inactive; A549 viability: inactive; Nrf2 activator: inactive; Nrf2 inh: inactive

What do the screens show for `CC(C)C[C@H](NC(=O)c1[nH]cnc1C(=O)N[C@@H](C)C(=O)OC(C)(C)C)C(=O)OC(C)(C)C`?
HepG2 tox: 11µM; TGFb SMAD3 inh: inconclusive; A549 viability: inconclusive; Nrf2 activator: inactive; Nrf2 inh: inconclusive
